These results are taken from the OligoGym collection.
Note: reference of the scale not given here.

In one assay the target is EIF1. Description: pooled miR-30 sensor sort-seq; sequence = guide strand. As to conditions: shRNA.
AAACTTTTTCTTAAACGCCTTC registered a sensor-assay potency score (higher = more potent) of -0.311. AATTACTTCTCCATATTCCGGA: the sensor-assay potency score (higher = more potent) stood at 0.541. Still for that read-out and setting: then TTTTATCGTAATCATCAGCGAT, with -0.796; and TGTAGCTGAATTACTTCTCCAT, with 0.149; and TAGTAAGGGTCTTCCTGCCGTT, with -0.658. For the sequence TCAATTACAGTACCATTGCAGG, the sensor-assay potency score (higher = more potent) was -1.4. Sequence TTGGACAGTAGTAAGGGTCTTC returned a sensor-assay potency score (higher = more potent) of 0.328.

Another assay concerns the target EIF2B2. The description is as above. As to conditions: shRNA.
As for ATAATCTTGAGCACTCTCCGCA, the sensor-assay potency score (higher = more potent) was 0.402. In the case of TTTAACACACTACTGAACCAGA, the sensor-assay potency score (higher = more potent) was -0.372. With TTATGTTTAACACACTACTGAA, the sensor-assay potency score (higher = more potent) is -0.666.

Regarding TTGACTCTTGACATAACGGCAA, the sensor-assay potency score (higher = more potent) was -0.00739. The sequence TATGAAATGAGTCTTCTTCATT came in with a sensor-assay potency score (higher = more potent) of -1.13.

For TATGTTTAACACACTACTGAAC, the sensor-assay potency score (higher = more potent) is -1.15. With TAACACACTACTGAACCAGAAA, the sensor-assay potency score (higher = more potent) is -0.956.

In the case of TAGAGTTCACTCATCAGGCGGT, the sensor-assay potency score (higher = more potent) turned out to be 0.258. For the sequence TCTCTGACAACTCCGAGCCCTT, the sensor-assay potency score (higher = more potent) was -1.5. In turn, ATCCTCTCTGACAACTCCGAGC yielded a sensor-assay potency score (higher = more potent) of -1.34. The sequence TGACTCTTGACATAACGGCAAA showed a sensor-assay potency score (higher = more potent) of -1.53.

Turning to TAATCTTGAGCACTCTCCGCAC, the sensor-assay potency score (higher = more potent) is -0.531.

The target of another assay is EIF3K. The assay is described as above. The following applies: shRNA.
With TAAACTTTCGGACAGAGTCTTC, the sensor-assay potency score (higher = more potent) was -0.691. Sequence TTCTCCACAATGTTCTTGGGTT displayed a sensor-assay potency score (higher = more potent) of -0.486. In turn, TTGGCTACAGATGAAGATCTGC displayed a sensor-assay potency score (higher = more potent) of 0.0721.

TGATGCTGGACACACTGTCAAA returned a sensor-assay potency score (higher = more potent) of -1.61. For the sequence TACCCTTGAGCAACTTGCCCAC, the sensor-assay potency score (higher = more potent) is -0.487.

TATTTGCTCATCCACACCTTTA: the sensor-assay potency score (higher = more potent) is -1.23. TTCTTGATGTGCCTGGTCGATC registered a sensor-assay potency score (higher = more potent) of -1.05. Same read-out and setting: then TTGCACAGGGTGAAGTCTGTGT, with -0.115; and TTGATGTGCCTGGTCGATCATG, with -1.46. For the sequence TATACCTTCCAAGAGGTCCATG, the sensor-assay potency score (higher = more potent) was -1.12. ATCTTCTCCACAATGTTCTTGG gave a sensor-assay potency score (higher = more potent) of -0.584. In the case of TACAGATGAAGATCTGCCCCGA, the sensor-assay potency score (higher = more potent) is 0.0464.

Another assay has as its target EIF3M. The assay is described as above. The following applies: shRNA.
With TACAGGAGTATTCTTATCCATC, the sensor-assay potency score (higher = more potent) is -1.23. The sequence ATCTTCTTCACTGATGTCGATG displayed a sensor-assay potency score (higher = more potent) of -1.42. TTGCTTAACAACTGCAGTCTCA: the sensor-assay potency score (higher = more potent) was -0.8.

As to TTGTCCTCTGTGTAACTTCCGA, the sensor-assay potency score (higher = more potent) is -0.798. Turning to TTCAACATCTTTATCATCCTCC, the sensor-assay potency score (higher = more potent) worked out at 0.759. In turn, TTTTCTAACTTGATCCAGCTCA yielded a sensor-assay potency score (higher = more potent) of -0.0518. The sequence AACATCATCAGCTCCAATCTGA showed a sensor-assay potency score (higher = more potent) of 0.0943. On to TTAACAACTGCAGTCTCAGAGA, for which the sensor-assay potency score (higher = more potent) is -0.725. TGAAGCAGCATCACTCTTCTTA: the sensor-assay potency score (higher = more potent) was determined as 0.0165.
